Consider 49 compounds from the supplement of paper PMC4723716.

± gives the uncertainty stated by the source. Over roughly 9,900 compounds, “viability index relative to DMSO control” has its median near 1; the lowest 2% begin near 0.85. Shown is part of a subset that was picked to be rich in the lowest values.

The subject of the experiment is Plasmodium falciparum NF54 stage V gametocytes. The experiment in a line: viability index relative to DMSO control (fraction); higher = less gametocyte killing. Particulars: 2.5 µM, library set: Broad Institute DOS, incubation time: 72 h. A digest of the protocol: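 P. falciparum NF54 stage V gametocytes in serum-free screening medium (0.75% gametocytemia, 1.25% hematocrit, 10 µl) were incubated with compound at 2.5 µM in 1,536-well plates for 72 hr at 37°C under low oxygen. Then 3 µl of 2.5 µM MitoTracker Red CMXRos plus 0.13% saponin was added for one to two hours. One field per well was imaged, 20–70 µm2 red particles were counted, and the viability index was the count divided by the plate mean of DMSO wells.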
On to `COc1ccc2c3c([nH]c2c1)[C@H](CO)N(Cc1ccncc1)C[C@]31CN(C1)C(=O)CN(C)C`, for which the viability index came out at 1.04 ± 0.071.

`C[C@H](CO)N1C[C@H](C)[C@H](CN(C)C(=O)NC2CCCCC2)OCc2ccccc2-c2ccccc2C1=O` returned a viability index of 1.03 ± 0.03. Turning to `COc1ccc(S(=O)(=O)Nc2ccc3c(c2)CC(=O)N([C@H](C)CO)C[C@@H](C)[C@@H](CN(C)C(=O)Nc2c(C)noc2C)O3)cc1`, the viability index stood at 1.101 ± 0.0069.

`COc1ccc2c3c([nH]c2c1)[C@@H](CO)N(Cc1nccs1)C[C@]31CN(Cc2ccncc2)C1` gave a viability index of 1.02 ± 0.079.

`C/C=C/c1ccc([C@@H]2[C@H](CO)N3CCCCN(S(=O)(=O)c4ccc(OC)cc4)C[C@@H]23)cc1` displayed a viability index of 1.03 ± 0.014. Then `Cc1ccc(S(=O)(=O)N(C)C[C@@H]2Oc3c(NS(C)(=O)=O)cccc3C(=O)N([C@H](C)CO)C[C@@H]2C)cc1`, with 0.939 ± 0.13; and `C[C@@H]1CN([C@H](C)CO)C(=O)c2ccccc2-c2ccccc2CO[C@H]1CN(C)C(=O)Nc1cccc(Cl)c1Cl`, with 0.863 ± 0.045; and `C[C@@H]1CN([C@@H](C)CO)C(=O)c2ccccc2-c2ccccc2CO[C@H]1CN(C)C(=O)Nc1cccc(Cl)c1Cl`, with 0.72 ± 0.16. Consider `C[C@H](CO)N1C[C@H](C)[C@@H](CN(C)C(=O)Nc2cccc(Cl)c2Cl)OCc2ccccc2-c2ccccc2C1=O`, for which the viability index is 0.845 ± 0.043. Then `C[C@H]1CN([C@@H](C)CO)C(=O)c2ccccc2-c2ccccc2CO[C@H]1CN(C)C(=O)Nc1cccc(Cl)c1Cl`, with 0.9208 ± 0.0078; and `COc1ccc2c3c([nH]c2c1)[C@@H](CO)N(Cc1ccccc1)C[C@]31CCN(Cc2cncnc2)CC1`, with 0.849 ± 0.064. Compound `O=C([C@@H]1[C@@H](CO)[C@@H]2Cn3c(ccc(C4=CCCC4)c3=O)[C@H]1N2C(=O)c1cccnc1)N1CCOCC1` gave a viability index of 1.08 ± 0.038. Turning to `COC(=O)C[C@H]1CC[C@@H]2[C@@H](COc3ccc(NC(=O)Nc4c(C)noc4C)cc3C(=O)N2C)O1`, the viability index turned out to be 0.983 ± 0.14. Compound `COc1ccc2c3c([nH]c2c1)[C@@H](CO)N(Cc1nccs1)C[C@]31CCN(Cc2cccnc2)CC1` had a viability index of 0.98 ± 0.062.

Regarding `O=C(C[C@@H]1CC[C@H]2NC[C@@H](O)COC[C@@H]2O1)NCc1ccc2c(c1)OCO2`, the viability index is 1.07 ± 0.015. With `C[C@@H]1CN([C@H](C)CO)C(=O)c2ccccc2-c2ccccc2CO[C@@H]1CN(C)C(=O)Nc1cccc(Cl)c1Cl`, the viability index came to 0.894 ± 0.05.

Turning to `COCC(=O)N1CC[C@@]2(CC1)CN(Cc1ccccc1Cl)[C@H](CO)c1[nH]c3cc(OC)ccc3c21`, the viability index was determined as 1.023 ± 0.0089. Then `COC(=O)C[C@H]1C[C@H]2c3cc(N)ccc3O[C@H]2[C@H](CO)O1`, with 1.05 ± 0.0071. Regarding `CCCC(=O)N1CC[C@@]2(CC1)CN(Cc1ccc(Cl)cc1)[C@H](CO)c1[nH]c3cc(OC)ccc3c21`, the viability index stood at 0.873 ± 0.16.

The compound `C[C@H](CO)N1C[C@H](C)[C@@H](CN(C)C(=O)Nc2ccc(-c3ccccc3)cc2)OCc2ccccc2-c2ccccc2C1=O` showed a viability index of 1.019 ± 0.0076.

Turning to `COc1ccc2c3c([nH]c2c1)[C@H](CO)N(Cc1ccc(Cl)cc1)C[C@]31CCN(Cc2nccs2)CC1`, the viability index worked out at 0.884 ± 0.047. The figure for `C[C@@H]1CN([C@@H](C)CO)C(=O)CCCn2cc(nn2)CO[C@@H]1CN(C)S(=O)(=O)c1cn(C)cn1` is 1.07 ± 0.062. In turn, `COc1ccccc1CNC(=O)C[C@@H]1C[C@@H]2c3cc(NC(=O)C4CCC4)ccc3O[C@@H]2[C@@H](CO)O1` had a viability index of 1.01 ± 0.015. For `CCc1nc(N2[C@H](CO)[C@H](c3ccccc3-c3ccc(F)cc3)[C@@H]2C#N)sc1C`, the viability index was 1.03 ± 0.12. Then `COc1ccc2c3c([nH]c2c1)[C@@H](CO)N(Cc1ccc(Cl)cc1)C[C@]31CCN(Cc2nccs2)CC1`, with 0.814 ± 0.015. Regarding `C[C@H]1CN([C@@H](C)CO)C(=O)c2ccccc2-c2ccccc2CO[C@H]1CN(C)C(=O)Nc1ccc(-c2ccccc2)cc1`, the viability index is 0.724 ± 0.14. The figure for `O=C(Nc1ccc(F)cc1)N1CC(=O)N2[C@H](CO)[C@H](c3ccc(-c4cccc(F)c4)cc3)[C@H]2C1` is 1.05 ± 0.019; for `C[C@@H]1CN([C@@H](C)CO)C(=O)c2ccccc2-c2ccccc2CO[C@@H]1CN(C)C(=O)Nc1cccc(Cl)c1Cl` it is 0.946 ± 0.053. As to `CCCC(=O)N1CC[C@@]2(CC1)CN(Cc1ccc(Cl)cc1)[C@@H](CO)c1[nH]c3cc(OC)ccc3c21`, the viability index was determined as 0.795 ± 0.039. Compound `C[C@@H]1CN([C@@H](C)CO)C(=O)c2ccccc2-c2ccccc2CO[C@@H]1CN(C)C(=O)Nc1ccc(-c2ccccc2)cc1` registered a viability index of 0.977 ± 0.016. The figure for `COC(=O)C[C@@H]1C[C@@H]2c3cc(NC(=O)c4ccc5c(c4)OCO5)ccc3O[C@@H]2[C@H](CO)O1` is 0.991 ± 0.033; for `COc1ccc2c3c([nH]c2c1)[C@H](CO)N(Cc1nccs1)C[C@]31CCN(Cc2cccnc2)CC1` it is 0.946 ± 0.081; for `CN1C[C@H]2[C@@H](c3ccccc31)[C@H](CO)N2Cc1ccccc1Cl` it is 1.03 ± 0.064.

With `C[C@@H]1CN([C@@H](C)CO)C(=O)c2ccccc2-c2ccccc2CO[C@@H]1CN(C)Cc1cccc2c1OCCCO2`, the viability index worked out at 1 ± 0.11.

The compound `COc1ccc2c3c([C@@H](CO)N(C[C@]33CCN(CC4CCOCC4)CC3)C(=O)NC(C)C)n(C)c2c1` had a viability index of 0.97 ± 0.013. The figure for `C[C@@H]1CN([C@H](C)CO)C(=O)c2cc(NC(=O)C3CCCCC3)ccc2O[C@@H](C)CCCCO[C@@H]1CN(C)C(=O)CCC(F)(F)F` is 0.817 ± 0.26; for `C[C@@H]1CN([C@H](C)CO)C(=O)c2cc(NC(=O)CCC(F)(F)F)ccc2O[C@@H](C)CCCCO[C@H]1CN(C)C(=O)Nc1cccc2ccccc12` it is 1.08 ± 0.036. The figure for `O=C(c1cnccn1)N1CC(=O)N2[C@H](CO)[C@@H](c3ccc(-c4cccc(F)c4)cc3)[C@@H]2C1` is 0.99 ± 0.047. As to `O=C(c1ccccc1)N1CC(=O)N2[C@H](CO)[C@@H](c3ccc(-c4ccccc4)cc3)[C@H]2C1`, the viability index turned out to be 1.018 ± 0.0095. The figure for `CO[C@H]1CC[C@@H]2CCOc3c(C#N)cccc3C(=O)N(C)C[C@H](OC)[C@@H](C)C(=O)N(C)C[C@@H]1O2` is 1.01 ± 0.033; for `CCCN(C)C[C@H]1Oc2cc(/C=C/c3ccccc3)ccc2S(=O)(=O)N([C@H](C)CO)C[C@H]1C` it is 1.05 ± 0.026. Then `Cc1noc(C)c1S(=O)(=O)Nc1ccc2c(c1)C(=O)N([C@@H](C)CO)C[C@@H](C)[C@@H](CN(C)C(=O)Nc1cccc3ccccc13)OCCCC[C@@H](C)O2`, with 0.893 ± 0.066; and `C[C@@H]1CN([C@H](C)CO)C(=O)c2ccccc2-c2ccccc2CO[C@@H]1CN(C)Cc1ccccc1C(F)(F)F`, with 0.806 ± 0.11.

For `O=C(C[C@H]1CC[C@@H](NC(=O)Nc2ccc(C(F)(F)F)cc2)[C@H](CO)O1)NCc1cccc(F)c1`, the viability index worked out at 0.953 ± 0.14.

`Cc1noc(C)c1S(=O)(=O)Nc1ccc2c(c1)C(=O)N([C@@H](C)CO)C[C@@H](C)[C@@H](CN(C)C(=O)Nc1cccc3ccccc13)OCCCC[C@H](C)O2` had a viability index of 0.828 ± 0.11. On to `C[C@@H]1CN([C@@H](C)CO)C(=O)c2ccccc2-c2ccccc2CO[C@H]1CN(C)Cc1cccc(C(=O)O)c1`, for which the viability index was 0.987 ± 0.016.

Take `C[C@@H]1CN([C@H](C)CO)C(=O)CCCn2cc(nn2)CO[C@@H]1CN(C)Cc1ccccc1`: the viability index is 0.986 ± 0.035.

`COC(=O)c1ccc(CN2CC(=O)N3[C@H](CO)[C@@H](c4ccc(-c5cccnc5)cc4)[C@H]3C2)cc1` yielded a viability index of 0.986 ± 0.01. Then `C[C@H](CO)N1C[C@H](C)[C@H](CN(C)Cc2ccccc2C(F)(F)F)OCc2ccccc2-c2ccccc2C1=O`, with 1 ± 0.015.
